The text below walks through data of PubChem BioAssay.

The structures appear in SMILES notation.

Chain of Epidermal growth factor receptor (Homo sapiens) (P00533 whole entry, looked up): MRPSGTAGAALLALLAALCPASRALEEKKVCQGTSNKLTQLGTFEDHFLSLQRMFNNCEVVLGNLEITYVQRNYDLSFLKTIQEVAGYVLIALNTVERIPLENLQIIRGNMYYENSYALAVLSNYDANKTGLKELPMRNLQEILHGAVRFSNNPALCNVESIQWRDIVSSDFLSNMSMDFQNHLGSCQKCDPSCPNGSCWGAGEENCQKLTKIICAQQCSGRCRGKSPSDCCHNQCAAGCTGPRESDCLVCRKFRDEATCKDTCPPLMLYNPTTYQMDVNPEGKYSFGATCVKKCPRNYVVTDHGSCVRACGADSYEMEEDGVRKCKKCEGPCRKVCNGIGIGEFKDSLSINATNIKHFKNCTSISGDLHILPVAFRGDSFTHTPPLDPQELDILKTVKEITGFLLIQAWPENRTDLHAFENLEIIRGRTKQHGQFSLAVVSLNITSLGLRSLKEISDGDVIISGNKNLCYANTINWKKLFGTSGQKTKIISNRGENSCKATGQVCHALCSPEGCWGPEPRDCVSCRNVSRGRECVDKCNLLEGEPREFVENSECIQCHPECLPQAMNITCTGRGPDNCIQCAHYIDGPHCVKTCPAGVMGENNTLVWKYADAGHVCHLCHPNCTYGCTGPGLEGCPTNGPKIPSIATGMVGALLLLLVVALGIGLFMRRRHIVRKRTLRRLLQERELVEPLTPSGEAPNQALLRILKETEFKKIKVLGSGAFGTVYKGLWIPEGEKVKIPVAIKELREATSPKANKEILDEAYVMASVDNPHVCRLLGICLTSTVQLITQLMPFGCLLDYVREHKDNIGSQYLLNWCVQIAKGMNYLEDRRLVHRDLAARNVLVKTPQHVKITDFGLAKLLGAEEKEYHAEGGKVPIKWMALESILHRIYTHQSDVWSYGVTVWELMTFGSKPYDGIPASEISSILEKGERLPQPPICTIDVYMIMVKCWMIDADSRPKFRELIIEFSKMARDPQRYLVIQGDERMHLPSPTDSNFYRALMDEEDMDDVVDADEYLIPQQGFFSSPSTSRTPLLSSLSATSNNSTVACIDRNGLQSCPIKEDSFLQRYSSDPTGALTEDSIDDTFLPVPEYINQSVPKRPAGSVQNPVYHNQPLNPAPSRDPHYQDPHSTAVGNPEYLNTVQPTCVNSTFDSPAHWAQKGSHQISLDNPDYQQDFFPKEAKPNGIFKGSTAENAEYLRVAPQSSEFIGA

The experiment has as its target Epidermal growth factor receptor (Homo sapiens) (UniProt P00533). As to the kind of experiment: compounds binding epidermal growth factor receptor – biochemical, small-molecule microarray, 635 nm fluorescence, primary screen (AID 1104).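 Note: score merges 667 nm emission intensity with spot signal to noise over triplicate slides.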 The following applies: EGFR binding, higher = more signal.
Take `CCOC(=O)C1=CCC(c2ccco2)N(S(=O)(=O)c2ccc(C)cc2)C1` (stereo not given): the composite z-score was found to be 0.422.
Under `COCCOC(=O)N1C(=O)[C@@]2(c3cc(C#CCC(C(=O)OC)C(=O)OC)ccc31)[C@H](C(=O)NC[C@H](O)c1ccccc1)[C@H]1C(=O)O[C@H](c3ccccc3)[C@H](c3ccccc3)N1[C@@H]2c1ccc(OCCO)cc1` stands 0.97; under `CCCNC(=O)[C@@]1(Sc2ccc(C)cc2)CC(=O)N(C(C)C)[C@@H]1c1ccc(CO)cc1I`, -1.71.
As for `COC(=O)[C@@]1(Cc2ccc(F)cc2)[C@H]2c3cc(C(=O)N4CCCC4)n(C)c3C[C@H]2CN1C(=O)c1ccccc1`, the composite z-score was -0.372.
The figure for `O=C1O[C@H](c2ccccc2)[C@H](c2ccccc2)N2[C@H]1[C@@H](C(=O)N1CCCCCCC1)[C@]1(C(=O)Nc3ccc(C#CC4(O)CCCCCC4)cc31)[C@H]2c1ccc(O)cc1` is 1.72; for `O=C1O[C@H](c2ccccc2)[C@H](c2ccccc2)N2[C@H]1[C@@H](C(=O)O)[C@]1(C(=O)Nc3ccc(C#CC4(O)CCCCCC4)cc31)[C@H]2c1ccc(O)cc1` it is 0.161; for `COCCOC(=O)N1C(=O)[C@@]2(c3ccccc31)[C@H](c1ccccc1OCCO)N1[C@H](c3ccccc3)[C@H](c3ccccc3)OC(=O)[C@H]1[C@@H]2C(N)=O` it is 0.888.
`NC(=O)[C@@H]1[C@H]2C(=O)O[C@H](c3ccccc3)[C@H](c3ccccc3)N2[C@H](c2ccc(OCCO)cc2)[C@@]12C(=O)Nc1ccc(C#CCCO)cc12` gave a composite z-score of -0.385.
Under `Cc1cccc([C@H]2C[C@H]3C(Br)=C[C@@H]2C(=O)[C@]32CO2)c1` stands -0.0431; under `COc1ccc(C#Cc2ccc3c(c2)[C@]2(C(=O)N3)[C@H](C(=O)Nc3nc4ccccc4s3)[C@H]3C(=O)O[C@H](c4ccccc4)[C@H](c4ccccc4)N3[C@@H]2c2ccccc2OCCO)cc1`, 0.19; under `C=CCNC(=O)[C@@H]1[C@H]2C(=O)O[C@H](c3ccccc3)[C@H](c3ccccc3)N2[C@H](c2ccc(OCCO)cc2)[C@@]12C(=O)N(C(=O)OCCOC)c1ccc(C#CCCO)cc12`, 0.635.
The figure for `COCC(=C=CC[C@@H](O)c1cccc(OCCO)c1)CCO` is -0.846.
In the case of `COCCOC(=O)N1C(=O)[C@@]2(c3cc(C#CC4(O)CCCCCC4)ccc31)[C@H](C(=O)N1CCN(c3ncccn3)CC1)[C@H]1C(=O)O[C@H](c3ccccc3)[C@H](c3ccccc3)N1[C@@H]2c1ccccc1OCCO`, the composite z-score worked out at 0.906.
The figure for `[N-]=[N+]=Nc1ccccc1C[C@]1(C(=O)O)N=C(c2ccc(OCCCO)cc2)O[C@H]1c1ccccc1N=[N+]=[N-]` is 0.342; for `NC(=O)NCC#Cc1ccc2c(c1)[C@]1(C(=O)N2)[C@H](C(=O)N2CCN(c3ncccn3)CC2)[C@H]2C(=O)O[C@H](c3ccccc3)[C@H](c3ccccc3)N2[C@@H]1c1ccc(OCCO)cc1` it is 0.669.
Under `CN(C)C(=O)[C@@]1(Cc2ccccc2)COC(c2ccc(OCCCO)cc2)=N1` stands 0.197; under `CCN(CC)c1ccc(N2CC=CC34O[C@@H]5C=CCCOC(=O)C5[C@H]3C(=O)N(CCO)[C@@H]4C2=O)cc1` (stereo not given in full), -0.869.
The figure for `C[C@@H]1ON(c2ccc(I)cc2)[C@H](c2ccc(OC(=O)OC(C)(C)C)cc2)[C@H]1C(=O)N1C(=O)OC[C@H]1Cc1ccccc1` is 0.458.
In the case of `COc1cc(CO)cc(I)c1O[C@H]1C=C(C(=O)NCCO)C[C@@H](NCC2CCCCC2)[C@@H]1O`, the composite z-score was found to be 0.151.
Under `C=CCNC(=O)[C@@H]1[C@H]2C(=O)O[C@H](c3ccccc3)[C@H](c3ccccc3)N2[C@H](c2ccc(O)cc2)[C@@]12C(=O)Nc1ccc(C#CCC(C(=O)OC)C(=O)OC)cc12` stands -0.0617; under `CCOC(=O)C1=C[C@@H](c2ccccc2)N(S(=O)(=O)c2ccc(C)cc2)[C@H]1c1ccccc1`, 0.0794.
Under `[N-]=[N+]=NC[C@H](Cc1ccccc1)NC(=O)c1ccccc1` stands 0.0214.
Turning to `COc1ccc(C(O)C2C=CC3C(=O)N(c4ccccc4)C(=O)C3N2Nc2ccccc2F)cc1` (stereo not given), the composite z-score is -0.296.
The figure for `C#C[C@@H](CC)O[Si](C#CCCCC#N)(C(C)C)C(C)C` is -0.405; for `CCCCCCCCCCC(O)C1C=CC2C(=O)N(C)C(=O)C2N1Nc1cc(OC)c(OC)c(OC)c1` (stereo not given) it is -0.637; for `C=C[C@H](C)[C@H](OC(=O)Nc1ccc(OC)cc1)c1ccc(OCCO)cc1` it is -2.13.
Under `COCCOC(=O)N1C(=O)[C@@]2(c3cc(C#CC4(O)CCCCCC4)ccc31)[C@H](c1ccc(OCCO)cc1)N1[C@H](c3ccccc3)[C@H](c3ccccc3)OC(=O)[C@H]1[C@@H]2C(=O)Nc1nc2ccccc2s1` stands 0.538.
The figure for `O=c1cccc(-c2ccco2)o1` is 0.693; for `CN(C)C(=O)[C@@]1(Cc2ccccc2N=[N+]=[N-])N=C(c2ccc(OCCCO)cc2)O[C@H]1c1ccccc1` it is -0.103.
For the compound `CC(C)[C@H]1NC(=O)[C@@]23C(=O)N[C@@H](Cc4ccccc4)C2[C@H](C)[C@@]2(C)O[C@H]2C3/C=C/CCC/C=C/CNC(=O)[C@H](Cc2ccccc2)NC1=O` (stereo not given in full), the composite z-score is -0.023.
For the compound `C=CCC(OC(C)=O)[C@@H]1[C@@H](N(Cc2cc3ccccc3o2)C(=O)c2ccc(-c3ccccc3)cc2)c2cc(OCCCO)ccc2N1C(=O)Cc1ccc(OC)cc1` (stereo not given in full), the composite z-score is 0.0306.
Under `[N-]=[N+]=NCc1ccccc1[C@H]1OC(c2ccc(OCCCO)cc2)=N[C@@]1(CCS(=O)(=O)c1ccccc1)C(=O)NCc1ccccc1` stands 0.333; under `CC(=O)n1cc(C(O)C2C=CC3C(=O)N(c4ccccc4)C(=O)C3N2Nc2ccc(C(C)C)cc2)c2ccccc21` (stereo not given), 0.281.
Under `C=C(COC)C(=O)CC[C@H](OC(C)=O)c1ccc(OCCO)cc1` stands -0.0056.
For `Cc1ccccc1C(O)C1C=CC2C(=O)NC(=O)C2N1Nc1ccc(Cl)cc1Cl` (stereo not given), the composite z-score turned out to be 0.207.
